# Measurements: PubChem BioAssay (NCATS)
# Where “and” joins values, the source holds several entries; their conditions need not be identical. Equal entries are not always repeated. Results filed as inconclusive are left out. A number with no mark means an inactive call. Calls of active or inactive are those of the source. The call rests on the fitted dose curve; in most records, active means well fitted curve in the direction sought with a large enough effect; inconclusive means small, poorly fitted or top-dose-only effect, or another doubt; inactive means no such curve, though single readings can be large; an effect the other way counts as inactive or inconclusive.
# Tests used:
# [1] = Viability qHTS for spleen associated tyrosine kinase inhibitor (SYKi) naive MV4-11 cells (AID 1963823); further: nearly all actives have a fitted effect of over 40% in size
# In short: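 Read-out: CellTiter-Glo luminescence. Exposure: 72 hr, 37 C, 5% CO2, 95% humidity. Cells: MV4-11 without SYK inhibitor history, 500/well, qHTS format.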
# [2] = Viability qHTS for spleen associated tyrosine kinase inhibitor (SYKi) drug resistant MV4-11 cells (AID 1963824); further: nearly all actives have a fitted effect of over 35% in size
# In short: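 SYK inhibitor-resistant MV4-11 AML cells, 500 per well, added to predispensed compounds and incubated 72 hr at 37 C, 5% CO2. Viability measured by CellTiter-Glo luminescence after 10 min at room temperature.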
# [3] = Quantitative highthroughput screen to assess conditional lethalithy of P12 Ichikawa cells grown in Human Plasma-Like Medium with dialyzed fetal bovine serum (HPLM+ds) (AID 1963879); conditions: Potency: viability; further: nearly all actives have a fitted effect of over 35% in size; on Viability: series mostly up to about 46 µM
# In short: (§1)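 Each medium arm—HPLM with 10% dialyzed FBS, or RPMI1640 with 5 mM glucose and 10% untreated or dialyzed FBS—was screened against an 11-point, 3-fold compound titration for 48 h at 37 °C, with CellTiter-Glo luminescence as endpoint.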
# [4] = Cellular viability qHTS for adrenocortical cancer (ACC) cell line SW-13 (AID 1963989); conditions: SW-13 ACC cells viability, CellTiter-Glo, 48 h; activity (max response): hits give low values; further: nearly all actives have a fitted effect of over 65% in size;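 on activity (max response): cells grown in serum-free medium with ITS supplement; on the % scale 0 is the no-effect control and ±100 the full control effect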
# In short: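 Compound titrations (up to 46 uM final, in DMSO) were applied to SW-13 cells for 48 h at 37C/5% CO2. Reading used CellTiter-Glo after 20 min at room temperature; fitted curves yielded IC50 and efficacy.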
# [5] = Cellular viability qHTS for adrenocortical cancer (ACC) cell line NCI-H295R (AID 1963990); further: nearly all actives have a fitted effect of over 60% in size
# In short: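 Readout: CellTiter-Glo luminescence, 20 min RT. Exposure: 48 h, 37C/5% CO2. Cells: NCI-H295R, ITS-DMEM serum-free. Range: up to 46 uM. Analysis: 4PL fit, IC50 plus efficacy.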
# [6] = Quantitative highthroughput screen to assess conditional lethalithy of P12 Ichikawa cells grown in RPMI1640 with dialyzed fetal bovine serum (RPMI+ds) (AID 1963880); conditions: Potency: P12-Ichikawa viability; further: nearly all actives have a fitted effect of over 35% in size;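 on Viability: 100% = DMSO wells and 0% = empty wells on each plate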
# In short: as §1
# [7] = Quantitative highthroughput screen to assess conditional lethalithy of P12 Ichikawa cells grown in RPMI1640 with untreated serum (RPMI+s) (AID 1963881); conditions: Potency: viability; further: nearly all actives have a fitted effect of over 35% in size;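 on Viability: series mostly up to about 46 µM; 100% = DMSO wells and 0% = empty wells without cells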
# In short: as §1
# [8] = Quantitative highthroughput screen to assess conditional lethalithy of SEM cells grown in Human Plasma-Like Medium with dialyzed fetal bovine serum (HPLM+ds) (AID 1963882); further: nearly all actives have a fitted effect of over 35% in size
# In short: as §1
# [9] = Quantitative highthroughput screen to assess conditional lethalithy of SEM cells grown in RPMI1640 with unreated serum (RPMI+s) (AID 1963883); further: nearly all actives have a fitted effect of over 35% in size;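 on Viability: 100% = DMSO wells and 0% = empty wells without cells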
# In short: as §1
# [10] = Quantitative highthroughput screen to assess conditional lethalithy of SEM cells grown in RPMI1640 with dialyzed fetal bovine serum (RPMI+ds) (AID 1963884); further: nearly all actives have a fitted effect of over 35% in size
# In short: as §1
# Potency means the concentration at half of the fitted maximal effect.
Structure (SMILES),Potency [1],Potency [2],Potency [3],Potency [4],Potency [5],Potency [6],Potency [7],Potency [8],Potency [9],Potency [10],activity (max response) [4]
Cc1c(CN2CCN(S(C)(=O)=O)CC2)sc2c(N3CCOCC3)nc(-c3cnc(N)nc3)nc12,146 nM (active),366 nM (active),418 nM (active),891 nM (active),794 nM (active),,,,,,
COc1cc2c(cc1Cc1cccc(Cl)c1F)c(=O)c(C(=O)O)cn2[C@H](CO)C(C)C,5900 nM (active),7420 nM (active),26400 nM (active),,25100 nM (active),16600 nM (active),16600 nM (active),,,,
COc1ccc(C=Cc2cc(OC)c(OC)c(OC)c2)cc1NC(=O)[C@H](N)CO,33.2 nM (active),41.7 nM (active),29.6 nM (active),126 nM (active),199 nM (active),46.9 nM (active),,26.4 nM (active),20.9 nM (active),29.6 nM (active),
Clc1cccc(-c2nnnn2Cc2cccnc2)c1Cl,inactive,inactive,7430 nM (active),,,,1320 nM (active),,,,
COc1cc2c(cc1-c1c(C)noc1C)ncc1[nH]c(=O)n([C@H](C)c3ccccn3)c12,206 nM (active),259 nM (active),5900 nM (active),,,,,1870 nM (active),1870 nM (active),1480 nM (active),-16.6%
Cc1cc(C(=O)NOCCO)c(Nc2ccc(I)cc2F)n(C)c1=O,52.5 nM (active),41.1 nM (active),inactive,,inactive,inactive,inactive,66.2 nM (active),inactive,7.4 nM (active),
COc1cccc2c(NCc3ccccc3)nc(-n3c(N)nc4ccccc43)nc12,2350 nM (active),2910 nM (active),16600 nM (active),3160 nM (active),5620 nM (active),18700 nM (active),16600 nM (active),9350 nM (active),5900 nM (active),14800 nM (active),
Cn1cnc(-c2cc3nccc(Oc4ccc(NC(=S)NC(=O)Cc5ccccc5)cc4F)c3s2)c1,25.9 nM (active),36.6 nM (active) and 166 nM (active),23500 nM (active),22400 nM (active),14100 nM (active),18700 nM (active),18700 nM (active),590 nM (active),1180 nM (active),66.2 nM (active),
